Efflux pump mplx – blocks antifungal efflux pumps in multiplex yeast assay; AID 485275; inhibition, % at 10 µM; S. cerevisiae Candida pump triplex, Nile Red efflux; 330,000 tested, 0.44% active;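 active = plate passing quality check with inhibition over a set limit, or well fluorescence over plate mean plus 4 SD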;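 note: Nile Red retained in pooled yeast measured as flow cytometry median fluorescence; higher means more Nile Red kept so more efflux inhibition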
GC-B act – GC-B (human) receptor activation | P20594 | HEK293-GC-B cells, CNP EC30, cGMP TR-FRET; 0% at EC30 CNP, 100% saturating CNP | activation, % at 10 µM | 370,000 tested, 0.11% active | AID 1920062;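 active = activation at 10 µM reaching about 35% in either raw or pattern-adjusted values, limit read from the data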
Bfl-1 A1 inh – inhibitors of the anti-apoptotic protein A1, read as caspase activation | 330,000 tested, 0.066% active | MEF A1-2A-BIM cells, Caspase-Glo 3/7 luminescence, 3 h; percent of clofoctol response, vehicle zero | AID 2462 | caspase activation, % (no concentration beside the values);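 active = over half of replicate activation scores above 10%, or exactly half above 10 with the replicate mean above 10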
HSV augment – HSV replication enhancement. HSV replication augmentation in cells, fold increase. maximum fold increase. 220,000 tested, 0.005% active. AID 1956; in the data active = maximum fold increase above about 1.5; tested in PC3 cells
H9c2 TAG inh – triacylglycerol accumulation inhibition; AID 651582; 230,000 tested, 0.66% active; inhibition, % at 12.5 µM; H9c2 cells, Nile Red lipid (TAG) fluorescence; cells loaded with 200 µM oleic acid;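 active = pattern-corrected inhibition of lipid staining of at least 50% with the nuclear-stain viability signal not falling by more than 50%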
NPR1 activator – GC-A (human) enzyme activation | HEK293 GC-A cells, cGMP TR-FRET, EC30 ANP; 0% at EC30 ANP, 100% saturating ANP | activation, % at 10 µM | 370,000 tested, 0.14% active | AID 1671463; in the data active = activation above about 40%
Target sequence (P16066 whole entry, looked up): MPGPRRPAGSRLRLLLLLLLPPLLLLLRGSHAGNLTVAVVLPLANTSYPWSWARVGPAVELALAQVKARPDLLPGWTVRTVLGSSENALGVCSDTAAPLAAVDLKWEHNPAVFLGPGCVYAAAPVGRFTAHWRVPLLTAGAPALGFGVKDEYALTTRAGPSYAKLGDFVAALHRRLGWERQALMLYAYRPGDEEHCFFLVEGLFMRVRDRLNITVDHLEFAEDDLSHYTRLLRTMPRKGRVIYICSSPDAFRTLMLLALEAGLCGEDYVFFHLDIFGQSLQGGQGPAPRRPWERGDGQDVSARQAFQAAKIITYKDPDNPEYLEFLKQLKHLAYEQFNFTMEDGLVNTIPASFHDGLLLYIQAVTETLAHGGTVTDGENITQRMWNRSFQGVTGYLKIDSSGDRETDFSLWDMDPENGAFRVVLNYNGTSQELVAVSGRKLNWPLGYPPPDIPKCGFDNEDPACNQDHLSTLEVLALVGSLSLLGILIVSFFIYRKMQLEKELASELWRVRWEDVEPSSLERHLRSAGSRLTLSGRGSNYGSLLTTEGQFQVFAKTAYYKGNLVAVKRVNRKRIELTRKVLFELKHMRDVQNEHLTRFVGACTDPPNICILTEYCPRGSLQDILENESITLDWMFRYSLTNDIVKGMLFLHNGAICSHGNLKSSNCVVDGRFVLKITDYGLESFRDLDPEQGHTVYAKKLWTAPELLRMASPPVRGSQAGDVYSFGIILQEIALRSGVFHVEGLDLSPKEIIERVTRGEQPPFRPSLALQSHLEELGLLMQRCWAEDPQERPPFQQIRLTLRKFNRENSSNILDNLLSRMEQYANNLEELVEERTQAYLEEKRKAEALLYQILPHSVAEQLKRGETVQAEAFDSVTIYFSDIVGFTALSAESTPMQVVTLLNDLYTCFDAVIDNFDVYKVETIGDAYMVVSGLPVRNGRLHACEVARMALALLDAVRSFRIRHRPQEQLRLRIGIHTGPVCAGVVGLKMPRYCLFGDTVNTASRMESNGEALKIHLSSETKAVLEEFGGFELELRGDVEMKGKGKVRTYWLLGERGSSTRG
Yeast cmpd fluor – compound fluorescence in yeast efflux pump counter-screen; shares compounds with Efflux pump mplx; S. cerevisiae AD/pABC3, flow cytometry; fluorescence ratio to DMSO, % at 10 µM; 1,700 tested, 4% active;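 active = fluorescence ratio to DMSO above its plate's cutoff, the plate mean ratio plus 5 SD, cut at about 210% in these data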;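 note: unstained yeast with no Nile Red so the signal is compound autofluorescence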
CaMdr1 efflux inh – Candida Mdr1 efflux pump inhibition. shares compounds with Efflux pump mplx. S. cerevisiae AD/CaMDR1, Nile Red efflux, flow cytometry. inhibition, % at 10 µM. 1,700 tested, 1% active. AID 588518; in the data active = inhibition above about 26%;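 note: higher means more Nile Red retained so more efflux inhibition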
Cdr2 pump inh – Candida Cdr2 efflux pump inhibition; shares compounds with Efflux pump mplx; S. cerevisiae AD/CaCDR2, Nile Red retention, flow cytometry; Nile Red retention ratio vs DMSO, % at 10 µM; 1,700 tested, 4% active; AID 588520; in the data active = Nile Red retention ratio vs DMSO above about 190%;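 note: higher ratio means more blocking of Cdr2 efflux of the dye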
CaCdr1 efflux inh – Candida Cdr1 efflux pump inhibition; AID 588522; inhibition, % at 10 µM; S. cerevisiae AD/CaCDR1, Nile Red efflux, flow cytometry; 1,700 tested, 1% active; shares compounds with Efflux pump mplx;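 active = inhibition above the screen-wide mean plus twice its standard deviation, cut at about 32% in these data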
Hits are given with their value; . = inactive; ? = inconclusive; / = no result given; + = active, no number. Rows were chosen to be rich in hits. Some 1% of all compounds tested hit in one or more screens of this group.

SMILES	Efflux pump mplx	GC-B act	Bfl-1 A1 inh	HSV augment	H9c2 TAG inh	NPR1 activator	Yeast cmpd fluor	CaMdr1 efflux inh	Cdr2 pump inh	CaCdr1 efflux inh
COCCN1C(=O)C2=C(C1=O)C1N(C)c3ccccc3[C@@]13C[C@@H](CO)N(S(=O)(=O)c1ccc(OC)cc1)C3=N2 (some centres undefined)	/	.	/	/	/	.	/	/	/	/
CN(Cc1ccccc1)C(=O)OCc1cn(Cc2ccccc2F)nn1	/	.	/	/	/	.	/	/	/	/
Cc1nc2ccc(NC(=O)Cc3ccc4c(c3)OCCO4)cc2s1	8.2	.	.	.	.	.	.	.	.	.
CC1CCCCN1C(=O)c1ccc(CNC(=O)c2cccc(Br)c2)cc1 (centres undefined)	/	.	/	/	/	.	/	/	/	/
CCCCCCCCN1C(=O)N2Cc3cc(F)ccc3C2CS1(=O)=O (centres undefined)	/	.	/	/	/	.	/	/	/	/
O=C(COC(=O)c1cccc(Cl)c1Cl)NCCN1C(=O)CSC1=O	.	.	.	.	.	.	.	.	.	.
O=C1Nc2ccccc2/C1=N\N=C\C1=C(N2CCOCC2)C(=C\c2ccccc2)/CC1	.	.	.	.	/	.	/	/	/	/
CCOC(=O)c1c(-c2ccccc2)csc1NC(=O)c1cc(-c2ccccc2OC)on1	0.7	.	.	/	.	.	.	.	.	.
O=C(CCCn1c(=S)[nH]c2cc3c(cc2c1=O)OCO3)N1CCN(c2ccccc2)CC1	.	.	.	.	.	.	/	/	/	/
CN(CCO)c1cccc2c1S(=O)(=O)N(Cc1cn(Cc3cccc(C(F)(F)F)c3)nn1)Cc1ccccc1O2	/	.	/	/	/	.	/	/	/	/
COc1ccc(-c2oc3ccc(N4CCOCC4)cc3c2C#CCO)cc1	.	.	.	.	.	.	/	/	/	/
NC1=NC[C@H](Cc2ccc(O)cc2)N1CC1CCCCC1	.	.	.	.	.	.	.	.	.	.
Cn1cc(Br)c(C(=O)NNC(=O)c2ccc(Cl)cc2)n1	8.9	.	.	.	/	.	.	.	.	.
COc1ccc(NC(=O)N(C)C[C@H]2Oc3c(NC(=O)Nc4c(C)noc4C)cccc3C(=O)N([C@H](C)CO)C[C@@H]2C)cc1	.	.	/	/	.	.	.	.	.	.
CSc1ccccc1C(=O)Nc1cc(C)cc(C)c1	.	.	.	.	.	.	/	/	/	/
COC(=O)[C@]12CCCCC=C1N(Cc1ccc(OC)cc1)C(=O)[C@@H]2CC(=O)N1CCOCC1	/	.	/	/	/	.	/	/	/	/
COc1ccc(Cn2cc(COC(=O)N3CCCC3)nn2)cc1	/	.	/	/	/	.	/	/	/	/
CC(C)Sc1cc(N2CCOCC2)nc(-c2ccc(Cl)cc2)n1	.	.	.	.	.	.	.	.	.	.
COc1cc(N)c(Br)cc1C(=O)O	0.7	.	.	.	.	.	.	.	.	.
O=C(CSc1ccc(C(F)(F)F)cn1)Nc1ccccc1	.	.	.	.	.	.	/	/	/	/
CN(C)c1ccc(/C=C/C(=O)c2c(O)c3ccccc3oc2=O)cc1	1.4	.	.	?	.	.	.	.	223	.
CCOCCCn1c(=N)c(S(=O)(=O)c2ccc(C)cc2)cc2c(=O)n3cc(C)ccc3nc21	1.2	.	.	/	/	.	.	.	.	.
COC(=O)c1ccc(CN2CCC(Oc3cccc(C(=O)N4CCCC4)c3)CC2)cc1	5.3	.	.	/	.	.	.	.	.	.
CC(C)(C)N(Cc1ccccc1)C(=O)COC(=O)c1ccc([N+](=O)[O-])o1	.	.	.	/	.	.	/	/	/	/
CCN1CCN(CC(=O)Nc2cc(C(F)(F)F)ccc2OCCOC)CC1	1.3	.	.	.	.	.	.	.	.	.
SMILES	Efflux pump mplx	GC-B act	Bfl-1 A1 inh	HSV augment	H9c2 TAG inh	NPR1 activator	Yeast cmpd fluor	CaMdr1 efflux inh	Cdr2 pump inh	CaCdr1 efflux inh
COC(=O)[C@]12C[C@H](CC(=O)NCCCCc3ccccc3)C(=O)N(Cc3ccc(Cl)cc3Cl)C1=C[C@H](C(C)C)O[C@@H]2C1CC1	/	.	/	/	/	.	/	/	/	/
C[C@H]1C[C@H]2[C@@H]3CCC4=CC(=O)C=C[C@]4(C)[C@@]3(F)[C@@H](O)C[C@]2(C)[C@@]1(O)C(=O)CO	.	.	.	.	.	.	/	/	/	/
CCOC(=O)[C@]12CCCC3=C1N(CCC3)C(=O)[C@@H](CC(=O)N1CCC(c3ccccc3)CC1)C2	/	.	/	/	/	.	/	/	/	/
COc1ccc(-c2c(-c3cc(OC)cc(OC)c3)sc3ccc(OC)cc23)cc1	.	.	.	/	.	.	/	/	/	/
Cc1ccc2cccc(NC3OC(=O)c4ccccc43)c2n1 (centres undefined)	.	.	.	.	/	.	/	/	/	/
CCN1/C(=C/c2ccc3cc(C)ccc3[n+]2CC)Sc2ccc3sccc3c21	3.6	/	.	/	.	/	+	.	.	.
CCOc1ccc(CCNC(=O)C2CCCCC2)cc1OCC	/	.	/	/	/	.	/	/	/	/
CC(C)(C)NC(=O)c1nc2nc(-c3ccccc3)cc(C(F)(F)F)n2n1	8.2	.	.	.	/	.	.	.	.	.
Cc1ccc2nc(C(Cl)(Cl)Cl)nc(N/N=C/c3ccc([N+](=O)[O-])cc3)c2c1	/	.	/	/	.	.	/	/	/	/
COc1ccc(CCn2c(=N)c(C(=O)NCc3ccco3)cc3c(=O)n4ccccc4nc32)cc1	1.3	.	.	/	/	.	.	.	.	.
Cc1cccn2c(=O)c3cc(S(=O)(=O)c4ccc(F)cc4)c(=N)n(Cc4ccco4)c3nc12	0.6	.	.	.	.	.	.	.	.	.
O=C1c2cccc3c([N+](=O)[O-])ccc(c23)C(=O)N1c1ccc(Cl)cn1	2.1	.	.	/	/	.	265	.	.	.
Cc1cccc(NC(=O)Nc2nc3ncccn3c2-c2ccc(F)cc2)c1	/	.	/	/	/	.	/	/	/	/
Cc1ccc(CSC2=Nc3ccccc3C3=NC(CC(=O)NCc4ccco4)C(=O)N23)cc1 (centres undefined)	0.6	.	.	.	.	.	.	.	.	.
CCN1CCN(c2cc(SC(C)C)nc(-c3ccc(OC)cc3)n2)CC1	/	.	/	/	.	.	.	.	.	.
O=C(NCc1ccccc1)N1CCC(c2nc3ccc(Cl)cc3[nH]2)CC1	/	.	/	/	/	.	/	/	/	/
COc1ccc(/C=C/C(=O)c2cc(F)ccc2OC(=O)c2ccc(OC)c(OC)c2)cc1OC	.	.	.	.	.	.	/	/	/	/
Cc1ccc(S(=O)(=O)c2cc3c(=O)n4ccccc4nc3n(CCc3ccccc3)c2=N)cc1	0.4	.	.	/	/	.	.	.	.	.

Compound activity (PubChem BioAssay)
